Bioassay records (PubChem BioAssay)
The list is not random: actives were taken first. Their share in the collection is about 8.9%.
KB-V1 cytotox: qHTS assay for MDR1-selective chemotherapeutics: Primary screen using the drug-selected MDR subline cells KB-V1. Potency, µM (series often up to 46.1 µM), hits mostly cytotoxic. AID 1347076, 2019. KB-V1 MDR cells viability, CellTiter-Glo, 72 h. 400,000 tested, 3.4% active; also: potency is read from the fitted curve at half-maximal effect; % is scaled to controls: 0 for no effect and ±100 for the full control effect; nearly all actives have a fitted effect of over 60% in size
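Cytotoxicity toward P-gp-expressing KB-V1 cells was determined as loss of CellTiter-Glo luminescence after 72 h at 37 degrees C. Compounds were tested in quantitative HTS format across a concentration range, with curves fitted to normalized data.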
SW480 rerep: A quantitative high throughput screen for small molecules that induce DNA re-replication in SW480 colon adenocarcinoma cells | 340,000 tested, 1.8% active | SW480 DNA re-replication, Hoechst DNA content imaging, 48 h | Potency, µM (doses to about 46.1 µM), for inactives: top-dose re-replication activation, usual class: activators; also: potency is read from the fitted curve at half-maximal effect; % of control where 0% means no effect; nearly all actives have a fitted effect of over 55% in size
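Per well, 250 cells were exposed to pinned compound for 48 hr. Nuclear DNA was visualised with Hoechst (40 min, 37 C) and total object intensity recorded by fluorescence scanning.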
D3 antag: qHTS of D3 Dopamine Receptor Antagonist: qHTS; max response, negative = inhibition, %; D(3) dopamine receptor (Homo sapiens), P35462; D3R cells, DiscoveRx beta-arrestin luminescence, antagonist mode; active compounds read low; 360,000 tested, 2.5% active; in the data active = max response below about -50%; inconclusive = no clear call, values can overlap the other calls; also: % is scaled to controls: 0 for no effect and ±100 for the full control effect
Target sequence (P35462 whole entry, looked up): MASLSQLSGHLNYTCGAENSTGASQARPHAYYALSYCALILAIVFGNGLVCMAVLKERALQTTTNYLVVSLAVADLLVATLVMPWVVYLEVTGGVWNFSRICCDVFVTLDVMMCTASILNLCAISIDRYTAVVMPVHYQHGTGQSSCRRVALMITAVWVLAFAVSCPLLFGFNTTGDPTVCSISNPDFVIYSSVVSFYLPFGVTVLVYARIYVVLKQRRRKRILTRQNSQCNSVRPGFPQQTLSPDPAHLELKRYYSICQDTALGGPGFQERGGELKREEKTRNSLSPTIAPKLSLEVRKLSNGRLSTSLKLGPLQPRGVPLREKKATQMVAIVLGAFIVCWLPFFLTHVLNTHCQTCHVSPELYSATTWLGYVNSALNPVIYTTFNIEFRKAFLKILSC
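Cells plated overnight at 1500 cells/well, then exposed to library compounds with dopamine controls for 90 minutes at 37 degrees C. DiscoveRx reagent added for 30–60 minutes at room temperature; luminescence read, quantitative HTS format.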
MCF10A rereplic: A quantitative high throughput screen for small molecules that induce DNA re-replication in MCF 10a normal breast cells; MCF 10A DNA re-replication, Hoechst nuclear intensity, 48 h; Potency, µM (highest dose often 46.1 µM), inactives show at the top dose activity, positive = re-replication, usual class: activators; 350,000 tested, 2.9% active; also: potency is read from the fitted curve at half-maximal effect; % of control where 0% means no effect; nearly all actives have a fitted effect of over 50% in size
KB-3-1 tox: qHTS assay for MDR1-selective chemotherapeutics: Primary screen using the parental adenocarcinoma cell KB-3-1 | KB-3-1 viability, CellTiter-Glo ATP luminescence, 72 h | Potency, µM (titrated, usually from 46.1 µM), most hits filed as cytotoxic | 400,000 tested, 1.4% active; also: potency is read from the fitted curve at half-maximal effect; % is scaled to controls: 0 for no effect and ±100 for the full control effect; nearly all actives have a fitted effect of over 60% in size
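Here the drug-naive KB-3-1 line serves as comparator for MDR sub-line selectivity; cells received compound titrations, 72 h at 37 °C, then CellTiter-Glo readout.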
D3 ag: qHTS of D3 Dopamine Receptor Agonist: qHTS; D3R DiscoveRx beta-arrestin cells, luminescence, 90 min; 410,000 tested, 0.58% active; D(3) dopamine receptor (Homo sapiens), P35462; max activation, %; in the data active = max activation above about 30%; also: 0% is about no effect
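Agonist mode: compounds and dopamine controls were applied to plated cells for 90 min at 37 degrees C after an overnight attachment at 1500 cells/well. Luminescent read-out followed 30 - 60 minutes at room temperature with DiscoveRx detection reagent.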
Starred values were filed as active, the others as inactive; i = inactive; ? = inconclusive; . = no result shown; ! = not active in a repeat. Unless noted, calls follow the shape of the dose curve; as a rule, active = well fitted curve in the direction sought with a large enough effect; inconclusive = small, poorly fitted or top-dose-only effect, or another doubt; inactive = no such curve, though single readings can be large; an effect the other way counts as inactive or inconclusive.

SMILES	KB-V1 cytotox	SW480 rerep	D3 antag	MCF10A rereplic	KB-3-1 tox	D3 ag
COc1cc(CNC(=O)c2sc3ncccc3c2-n2cccc2)cc(OC)c1OC	i	.	.	.	i	2
CSc1ncc(C(=O)Nc2cccc(Cl)c2C)c(-c2ccccc2)n1	i	.	.	.	i	-14
Brc1ccc(-c2nn3c(-c4ccco4)nnc3s2)o1	16µM*	-6%	45	0%	?	-1
CCc1cccc2c(C(=O)COC(=O)c3nn(C)c(=O)c4ccccc34)c[nH]c12	i	2%	12	?	i	0
Cc1nn(C)c2c1c(C(F)(F)F)cc(=O)n2C(C)C(=O)NCc1ccccc1 (stereo not drawn)	i	.	.	.	i	2
Cn1cc(-c2cc3n(n2)CCC(=O)N3CCCC(=O)NCc2ccc(F)cc2)c2ccccc21	i	.	.	.	?	-5
S=C(Nc1cccc(Cl)c1)Nc1cccc2cnccc12	23µM*	-1%	-17	?	18µM*	-10
CCCCn1c(-c2csc(CC)c2)n[nH]c1=S	i	-8%	13	3%	i	-1
Cc1ccc(Cn2c(SCc3ccc(C(=O)N4CCCCCC4)cc3)nc3ccncc32)cc1	i	.	.	.	?	-12
NC(=O)C1=CC2C3C=CC2(O)C(=O)OC3O1 (stereo not drawn)	?	3.7µM*	-14	2.9µM*	?	-7
Cc1cccc(Nc2nnc(SCC(=O)NC(=O)Nc3ccc4c(c3)OCCO4)s2)c1	?	?	-4	23µM*	?	-5
CC(=O)c1cc(NC(=O)c2ccc([N+](=O)[O-])cc2)c(=O)oc1C	i	25%	7	16µM*	i	0
CSCC[C@H](NC(=O)OC(C)(C)C)c1nnc(SCc2cccc(F)c2)o1	i	-1%	4	-5%	i	2
COc1ccc(NC(=O)Cn2nnnc2-c2ccccc2F)c(C)c1	.	.	.	.	.	6
NC(=O)CC(NC(=O)Cc1cccc2ccccc12)c1ccc(NC2CCCC2)c([N+](=O)[O-])c1 (stereo not drawn)	i	1%	-18	0%	i	-6
COc1cc(C2c3cc4c(cc3OC(Nc3ccc(C(=O)O)cc3)C2C)OCO4)cc(OC)c1OC (stereo not drawn)	i	0.65µM*	112	1.3µM*	0.18µM*	33*
COc1cc2c(cc1NC(=O)COC(=O)[C@@H](NS(=O)(=O)c1cccc(Cl)c1)C(C)C)oc1ccccc12	23µM*	15%	4	7%	i	-2
CC(C)(C)NC(=O)COc1ccc(CNCc2ccccn2)cc1	i	-2%	?	16µM*	i	-20
Cc1cccn2c(=O)c3cc(C(=O)NCc4cccnc4)c(=N)n(CC4CCCO4)c3nc12 (stereo not drawn)	i	?	4	2.3µM*	i	3
CCOc1ccccc1NC(=S)NCCCn1ccnc1	?	?	1	0.58µM*	i	3
COCc1cc(=O)[nH]c(Nc2nc3ccccc3o2)n1	i	?	-4	?	7.1µM*	-2
COC(=O)c1cccc(NC(=O)/C=C/c2cccc([N+](=O)[O-])c2)c1	i	3%	47	17%	i	12
CCn1cc(CCC(=O)NC(C)c2ccccc2)c2ccccc21 (stereo not drawn)	i	-12%	-55*	2%	i	0
Nc1c2ccccc2nc2ccccc12	2.1µM*!	23µM*	?	18µM*!	5.2µM*	-22
O=C(C[n+]1ccc2ccccc2c1)c1ccccc1	i	?	-5	10%	i	-3
SMILES	KB-V1 cytotox	SW480 rerep	D3 antag	MCF10A rereplic	KB-3-1 tox	D3 ag
COc1ccc(C(=O)NNC(=S)NC(=O)c2cccc([N+](=O)[O-])c2)cc1	i	4%	27	2%	?	-1
CN(Cc1ccccc1)c1nc2c(c(=O)[nH]c(=O)n2C)n1Cc1ccccc1F	i	52%	14	-4%	i	9
Fc1ccccc1NC(=S)Nc1cccc2cnccc12	23µM*	-4%	-26	8%	?	-5
CC(C)C(=O)N1CCN(c2ccc(NC(=O)c3cccs3)cc2Cl)CC1	i	-27%	1	4%	i	2
CCN(CC)C(=O)c1cc(-c2ccc(Br)cc2)on1	5.2µM*	9%	15	27%	i	5
Cc1ccc2nc(-c3cccs3)c(Nc3ccc4c(c3)OCCO4)n2c1	i	.	.	.	i	9
Cc1c2c(n3c(nc4ccccc43)c1C#N)N(CCN(C)C)CC2	i	9.2µM*	-2	16µM*	i	-3
CCOc1ccc(C(C)NC(=S)NCc2ccc(F)cc2)cc1 (stereo not drawn)	?	0%	-2	-2%	i	-1
CCO[C@@H]1OC(C(=O)NCc2ccccc2)=C[C@H](c2ccc(C(F)(F)F)cc2)[C@H]1CCCO	i	?	-23	2.9µM*	i	-15
Cc1ccc2c(c1)c1ccc3c(c1n2C)C(=O)C=CC3=O	i	?	-14	?	16µM*	8
C=CCNC(=S)NNC(=O)c1ccc([N+](=O)[O-])cc1	i	-1%	?	1%	i	-13
O=C(NC(=S)N1CCN(c2ccc([N+](=O)[O-])cc2)CC1)c1ccccc1Cl	i	4%	2	2%	i	-5
CN(Cc1ccc(Cl)cc1Cl)C(=O)c1cccc(S(=O)(=O)NCc2ccccc2)c1	5.2µM*	-4%	-26	3%	?	-3
Cc1noc(C)c1COc1cccc(C(=O)Nc2ccc(Br)cc2F)c1	2.9µM*	15µM*	12	5.8µM*	6.5µM*	2
O=C(NCCc1ccc2c(c1)OCCO2)c1ccc(F)cc1	23µM*	.	-23	4%	i	-3
Cc1ccc(C)n1-c1nnc(N2CCCC(C(=O)NCc3ccc(F)cc3)C2)s1 (stereo not drawn)	i	.	.	.	i	-12
O=C(CCC(=O)N1CCOc2ccc(Cl)cc21)NCCCN1CCC(Cc2ccccc2)CC1	i	7%	-71*	-1%	?	-14
O=C(NCCN1C(=O)S/C(=C/c2ccccc2)C1=O)C1CC(=O)N(Cc2ccccc2)C1 (stereo not drawn)	i	4%	11	9%	i	0
Cc1cc(O)c(C(=O)c2cnc3c(c2)COc2ccccc2-3)cc1Cl	i	.	.	.	i	16
CN(Cc1ccccc1)C(=O)CN1C(=O)CSc2ccc(S(=O)(=O)N3CCOCC3)cc21	.	.	.	.	.	-6
